{"source": "PubChem BioAssay (NCI)", "note": "This is part of a sample that, as a whole, favours compounds with a hit. Of some 83,000 tested, about 20% had one in any assay.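 In brief: 96-well plates, 48 h treatment, single concentration, percent growth endpoint.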 Activity calls are given as the source filed them. How the source made its calls: active means growth percent below 10; inactive means the rest."}
{"test_system": "CCRF-CEM leukemia", "assay": "NCI-60 one-dose screen, 48 h (100 = growth as untreated, 0 = no growth, -100 = all killed)", "settings": "10 µM unless noted"}
{"smiles": "CN(C)c1ccc(C2Nc3ccccc3-n3cccc32)cc1", "note": "(stereo not drawn)", "growth": "109% (inactive)"}
{"smiles": "Nc1nc2c(c3ncccc13)C(c1cccc(Br)c1)Cc1ncccc1-2", "note": "(stereo not drawn)", "growth": "8.84% (active)"}
{"smiles": "COc1ccc(-n2c(C)nc3c(c(C)nn3-c3ccccc3)c2=O)cc1", "growth": "8.6% (active)"}
{"smiles": "COc1ccc(-n2cc(-c3ccccc3)c3c(SCC(=O)N/N=C/c4ccc([N+](=O)[O-])cc4)ncnc32)cc1", "growth": "104% (inactive)"}
{"smiles": "Nc1c(C(=O)Nc2ccccc2)sc2nc3c(cc12)CN(CCc1ccccc1)CC3", "growth": "104% (inactive)"}
{"smiles": "CCOC(=O)c1c2ncccc2n2c(=O)n(-c3ccc(Cl)cc3)nnc12", "growth": "72% (inactive)"}
{"smiles": "CCN(CC)CCCC(C)Nc1ccnc2c(OC)cccc12", "note": "(stereo not drawn)", "growth": "94.3% (inactive)"}
{"smiles": "OC(c1cccc(C(F)(F)F)c1)c1cnccc1NC1CCCCCC1", "note": "(stereo not drawn)", "growth": "30.5% (inactive)"}
{"smiles": "NC(=S)N/N=C/c1cc(-c2cccc(N)c2)ccn1", "growth": "6.08% (active)"}
{"smiles": "COc1ccc(CCN2CCCn3c2nc2ccccc2c3=O)cc1", "growth": "21.1% (inactive)"}
{"smiles": "CCOC(=O)C(Cc1cc(I)c(O)c(I)c1)NC(=O)c1ccccc1", "note": "(stereo not drawn)", "growth": "95.3% (inactive)"}
{"smiles": "COc1cc(C#N)cc(OC)c1OCCN(CCOc1c(OC)cc(C#N)cc1OC)S(=O)(=O)c1ccc(C)cc1", "growth": "103% (inactive)"}
{"smiles": "CN1CCN(Cc2ccc(NC(=O)c3cncc(C#Cc4cncc5nccnc45)c3)cc2C(F)(F)F)CC1", "growth": "58.2% (inactive)"}
{"smiles": "Nc1nc(-c2ccc(F)cc2)cc(-c2cnn(-c3ccccc3)n2)n1", "growth": "103% (inactive)"}
{"smiles": "CC(=O)C1=C(O)C=C2Oc3c(C(=O)/C=C/c4ccccc4)c(O)c(C)c(O)c3[C@]2(C)C1=O", "growth": "22.1% (inactive)"}
{"smiles": "O=[N+]([O-])c1cccc(-c2nc3sccn3c2-c2ccnc(NCCCNS(=O)(=O)c3ccc(Br)cc3)n2)c1", "growth": "18.6% (inactive)"}
{"smiles": "CCOC(=O)/C=C/C(=O)[C@H](CC(C)C)NC(=O)[C@H](Cc1ccccc1)NC(=O)OCc1ccccc1", "growth": "-18.5% (active)"}
{"smiles": "Cc1cc2cc3cc(C)c(N(C)C)cc3nc2cc1N(C)C", "growth": "17.3% (inactive)"}
{"smiles": "C=C1CC2(OC1=O)C(=O)N(CCCCCCCCCCCCN1C(=O)C3(CC(=C)C(=O)O3)c3ccccc31)c1ccccc12", "note": "(stereo not drawn)", "growth": "4.77% (active)"}
{"smiles": "O=C1c2cccnc2C(=O)c2c1c(C(=O)OCCN1CCCCC1)c1ccccn21", "growth": "-8.77% (active)"}
{"smiles": "COc1ccccc1N1CCN(CCn2c(=O)c3c(c4ccccc4n3C)n(C)c2=O)CC1", "growth": "102% (inactive)"}
{"smiles": "C/C(=C(/c1ccc(O)cc1)c1ccc(OCCN(C)C)cc1)c1ccccc1", "growth": "94.3% (inactive)"}
{"smiles": "CCOC(=O)c1c2c(n3ccc(NC(=O)CCN4CCOCC4)cc13)C(=O)c1ncccc1C2=O", "growth": "19.3% (inactive)"}
{"smiles": "Cc1cc(=O)oc2cc(Oc3nc(-c4cccs4)cn4c(-c5cccs5)cnc34)ccc12", "growth": "94.6% (inactive)"}
{"smiles": "CC(C)[C@@H]1CC[C@]2(C(=O)NCCCCN=C(N)N)CC[C@]3(C)[C@H](CC[C@@H]4[C@@]5(C)CCC(=O)C(C)(C)[C@@H]5CC[C@]43C)[C@@H]12", "growth": "37.6% (inactive)"}
{"smiles": "Oc1cc(O)c2c(=S)cc(-c3ccc(Cl)cc3)oc2c1", "growth": "15.8% (inactive)"}
{"smiles": "COc1ccc(-c2cn3c(-c4ccc(OC)cc4)cnc3c(Oc3ccc4c(C)cc(=O)oc4c3)n2)cc1", "growth": "93.2% (inactive)"}
{"smiles": "CN1CCN(Cc2ccc(NC(=O)c3[nH]ncc3Nc3ccnc4ccsc34)cc2)CC1", "growth": "11% (inactive)"}
{"smiles": "Nc1nc2ccc(-c3nc4ccc5[nH]ncc5c4c4c3CCC4)cc2s1", "growth": "17.3% (inactive)"}
{"smiles": "Oc1ccc2c(=S)cc(-c3ccc(Br)cc3)oc2c1O", "growth": "5.37% (active)"}
{"smiles": "Clc1cccc(Nc2nc(Nc3cnc4ccccc4c3)c3[nH]cnc3n2)c1", "growth": "84.8% (inactive)"}
{"smiles": "COc1ccc(-c2cc(NC(=O)Nc3ccc(O)cc3)no2)cc1", "growth": "31% (inactive)"}
{"smiles": "CC(=O)CC(C)(C)c1ccc(Cl)cc1", "growth": "101% (inactive)"}
{"smiles": "O=C1C2CC=CCC2C(=O)N1CNc1ccc(Cl)cc1", "note": "(stereo not drawn)", "growth": "120% (inactive)"}
{"smiles": "CN1CCN(Cc2ccc(NC(=O)c3[nH]ncc3Nc3ncnc4c3CCC4)cc2)CC1", "growth": "11.1% (inactive)"}
{"test_system": "MOLT-4 leukemia", "assay": "NCI-60 one-dose screen, 48 h (100 = growth as untreated, 0 = no growth, -100 = all killed)", "settings": "10 µM unless noted"}
{"smiles": "CN(C)c1ccc(C2Nc3ccccc3-n3cccc32)cc1", "note": "(stereo not drawn)", "growth": "104% (inactive)"}
{"smiles": "Nc1nc2c(c3ncccc13)C(c1cccc(Br)c1)Cc1ncccc1-2", "note": "(stereo not drawn)", "growth": "7.86% (active)"}
{"smiles": "O=[N+]([O-])c1cccc(-c2nc3sccn3c2-c2ccnc(NCCCNS(=O)(=O)c3ccc(F)cc3)n2)c1", "growth": "-18.2% (active)"}
{"smiles": "COc1ccc(-n2c(C)nc3c(c(C)nn3-c3ccccc3)c2=O)cc1", "growth": "12.2% (inactive)"}
{"smiles": "COc1ccc(-n2cc(-c3ccccc3)c3c(SCC(=O)N/N=C/c4ccc([N+](=O)[O-])cc4)ncnc32)cc1", "growth": "108% (inactive)"}
{"smiles": "Nc1c(C(=O)Nc2ccccc2)sc2nc3c(cc12)CN(CCc1ccccc1)CC3", "growth": "104% (inactive)"}
{"smiles": "CCOC(=O)c1c2ncccc2n2c(=O)n(-c3ccc(Cl)cc3)nnc12", "growth": "86.8% (inactive)"}
{"smiles": "CCN(CC)CCCC(C)Nc1ccnc2c(OC)cccc12", "note": "(stereo not drawn)", "growth": "102% (inactive)"}
{"smiles": "OC(c1cccc(C(F)(F)F)c1)c1cnccc1NC1CCCCCC1", "note": "(stereo not drawn)", "growth": "22.6% (inactive)"}
{"smiles": "NC(=S)N/N=C/c1cc(-c2cccc(N)c2)ccn1", "growth": "7.42% (active)"}
{"smiles": "COc1ccc(CCN2CCCn3c2nc2ccccc2c3=O)cc1", "growth": "18.5% (inactive)"}
{"smiles": "O=C(/C=C\\c1cccc([N+](=O)[O-])c1)c1ccccc1", "growth": "18.9% (inactive)"}
{"smiles": "CCOC(=O)C(Cc1cc(I)c(O)c(I)c1)NC(=O)c1ccccc1", "note": "(stereo not drawn)", "growth": "91.5% (inactive)"}
{"smiles": "COc1cc(C#N)cc(OC)c1OCCN(CCOc1c(OC)cc(C#N)cc1OC)S(=O)(=O)c1ccc(C)cc1", "growth": "97.6% (inactive)"}
{"smiles": "CN1CCN(Cc2ccc(NC(=O)c3cncc(C#Cc4cncc5nccnc45)c3)cc2C(F)(F)F)CC1", "growth": "37% (inactive)"}
{"smiles": "Nc1nc(-c2ccc(F)cc2)cc(-c2cnn(-c3ccccc3)n2)n1", "growth": "104% (inactive)"}
{"smiles": "CC(=O)C1=C(O)C=C2Oc3c(C(=O)/C=C/c4ccccc4)c(O)c(C)c(O)c3[C@]2(C)C1=O", "growth": "32.6% (inactive)"}
{"smiles": "COc1ccc(C/C(C)=C(\\c2ccc(OCCN3CCCCCC3)cc2)c2ccc(OC(=O)C3CCCCC3)cc2)cc1", "growth": "32.3% (inactive)"}
{"smiles": "O=[N+]([O-])c1cccc(-c2nc3sccn3c2-c2ccnc(NCCCNS(=O)(=O)c3ccc(Br)cc3)n2)c1", "growth": "19.7% (inactive)"}
{"smiles": "CCOC(=O)/C=C/C(=O)[C@H](CC(C)C)NC(=O)[C@H](Cc1ccccc1)NC(=O)OCc1ccccc1", "growth": "0.254% (active)"}
{"smiles": "Cc1cc2cc3cc(C)c(N(C)C)cc3nc2cc1N(C)C", "growth": "29.1% (inactive)"}
{"smiles": "C=C1CCC2C3(C)COC(C)(C)OC3CCC2(C)C1C/C=C1/C(=O)OCC1OC(C)=O", "note": "(stereo not drawn)", "growth": "-16.8% (active)"}
{"smiles": "C=C1CC2(OC1=O)C(=O)N(CCCCCCCCCCCCN1C(=O)C3(CC(=C)C(=O)O3)c3ccccc31)c1ccccc12", "note": "(stereo not drawn)", "growth": "2.36% (active)"}
{"smiles": "O=C1c2cccnc2C(=O)c2c1c(C(=O)OCCN1CCCCC1)c1ccccn21", "growth": "-19.1% (active)"}
{"smiles": "COc1ccccc1N1CCN(CCn2c(=O)c3c(c4ccccc4n3C)n(C)c2=O)CC1", "growth": "88.1% (inactive)"}
{"smiles": "C/C(=C(/c1ccc(O)cc1)c1ccc(OCCN(C)C)cc1)c1ccccc1", "growth": "32.8% (inactive)"}
{"smiles": "CCOC(=O)c1c2c(n3ccc(NC(=O)CCN4CCOCC4)cc13)C(=O)c1ncccc1C2=O", "growth": "18.6% (inactive)"}
{"smiles": "Cc1cc(=O)oc2cc(Oc3nc(-c4cccs4)cn4c(-c5cccs5)cnc34)ccc12", "growth": "78.7% (inactive)"}
{"smiles": "CC(C)[C@@H]1CC[C@]2(C(=O)NCCCCN=C(N)N)CC[C@]3(C)[C@H](CC[C@@H]4[C@@]5(C)CCC(=O)C(C)(C)[C@@H]5CC[C@]43C)[C@@H]12", "growth": "38.6% (inactive)"}
{"smiles": "Oc1cc(O)c2c(=S)cc(-c3ccc(Cl)cc3)oc2c1", "growth": "24.1% (inactive)"}
{"smiles": "CN1CCN(Cc2ccc(NC(=O)c3[nH]ncc3Nc3ccnc4ccsc34)cc2)CC1", "growth": "2.39% (active)"}
{"smiles": "Nc1nc2ccc(-c3nc4ccc5[nH]ncc5c4c4c3CCC4)cc2s1", "growth": "18.5% (inactive)"}
{"smiles": "Oc1ccc2c(=S)cc(-c3ccc(Br)cc3)oc2c1O", "growth": "7.88% (active)"}
{"smiles": "Clc1cccc(Nc2nc(Nc3cnc4ccccc4c3)c3[nH]cnc3n2)c1", "growth": "90.6% (inactive)"}
{"smiles": "COc1ccc(-c2cc(NC(=O)Nc3ccc(O)cc3)no2)cc1", "growth": "19.2% (inactive)"}
{"smiles": "CC(=O)CC(C)(C)c1ccc(Cl)cc1", "growth": "100% (inactive)"}
{"smiles": "O=C1C2CC=CCC2C(=O)N1CNc1ccc(Cl)cc1", "note": "(stereo not drawn)", "growth": "101% (inactive)"}
{"smiles": "CN1CCN(Cc2ccc(NC(=O)c3[nH]ncc3Nc3ncnc4c3CCC4)cc2)CC1", "growth": "-2.96% (active)"}
